Measurements published in ChEMBL document CHEMBL1961873, “Compounds: GSK PKIS; Assays: Nanosyn kinase panel” (2012).

Key:
[1] = molecular target: Protein kinase C gamma type (Homo sapiens) (UniProt P05129); settings: at 1 µM;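 further: each value is an averaged percent inhibition of the enzyme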
[2] = molecular target: T1, Protein kinase C iota type (Homo sapiens) (UniProt P41743); settings: at 0.1 µM
T1 sequence (whole entry): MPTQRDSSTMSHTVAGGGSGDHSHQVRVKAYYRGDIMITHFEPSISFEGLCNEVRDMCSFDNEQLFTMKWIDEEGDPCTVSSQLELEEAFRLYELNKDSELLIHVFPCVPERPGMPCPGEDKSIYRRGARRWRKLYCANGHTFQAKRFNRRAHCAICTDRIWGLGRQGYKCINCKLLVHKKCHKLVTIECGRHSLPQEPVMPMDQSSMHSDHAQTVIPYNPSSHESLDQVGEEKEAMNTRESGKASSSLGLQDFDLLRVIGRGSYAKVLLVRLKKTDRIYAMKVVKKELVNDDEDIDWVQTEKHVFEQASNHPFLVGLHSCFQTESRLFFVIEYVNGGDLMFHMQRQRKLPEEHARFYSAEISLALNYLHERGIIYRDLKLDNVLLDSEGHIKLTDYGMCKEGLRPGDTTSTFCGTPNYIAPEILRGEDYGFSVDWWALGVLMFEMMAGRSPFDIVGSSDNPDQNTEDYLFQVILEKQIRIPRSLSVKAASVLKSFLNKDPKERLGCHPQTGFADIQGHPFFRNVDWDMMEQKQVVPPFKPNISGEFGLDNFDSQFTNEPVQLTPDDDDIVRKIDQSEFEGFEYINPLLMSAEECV

[3] = molecular target: T1, Protein kinase C iota type (Homo sapiens); settings: at 1 µM
[4] = molecular target: Protein kinase C theta type (Homo sapiens) (UniProt Q04759); settings: at 0.1 µM
Sequence of Protein kinase C theta type (Homo sapiens) (Q04759 whole entry, looked up): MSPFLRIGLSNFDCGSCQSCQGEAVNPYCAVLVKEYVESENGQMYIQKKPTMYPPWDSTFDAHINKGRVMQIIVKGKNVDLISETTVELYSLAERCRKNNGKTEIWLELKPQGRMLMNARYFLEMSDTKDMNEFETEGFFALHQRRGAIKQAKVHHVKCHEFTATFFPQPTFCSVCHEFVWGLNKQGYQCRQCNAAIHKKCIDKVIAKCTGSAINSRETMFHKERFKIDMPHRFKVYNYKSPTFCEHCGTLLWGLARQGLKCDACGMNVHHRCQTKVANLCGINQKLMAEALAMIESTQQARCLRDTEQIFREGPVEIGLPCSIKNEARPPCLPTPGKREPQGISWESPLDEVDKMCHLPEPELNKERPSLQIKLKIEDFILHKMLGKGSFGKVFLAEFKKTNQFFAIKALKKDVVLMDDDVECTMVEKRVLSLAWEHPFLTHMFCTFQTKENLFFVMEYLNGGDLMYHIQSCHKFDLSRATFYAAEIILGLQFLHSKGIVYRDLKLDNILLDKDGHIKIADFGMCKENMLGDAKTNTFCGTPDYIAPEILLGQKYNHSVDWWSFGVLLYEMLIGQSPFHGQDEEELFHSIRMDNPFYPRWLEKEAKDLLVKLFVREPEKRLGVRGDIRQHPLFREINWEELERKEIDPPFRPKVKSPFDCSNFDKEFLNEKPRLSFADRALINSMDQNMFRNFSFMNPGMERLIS

[5] = molecular target: Protein kinase C theta type (Homo sapiens) (UniProt Q04759); settings: at 1 µM
[6] = molecular target: Protein kinase C beta type (Homo sapiens) (UniProt P05771); settings: at 0.1 µM
Sequence of Protein kinase C beta type (Homo sapiens) (P05771 2-671 limits assumed): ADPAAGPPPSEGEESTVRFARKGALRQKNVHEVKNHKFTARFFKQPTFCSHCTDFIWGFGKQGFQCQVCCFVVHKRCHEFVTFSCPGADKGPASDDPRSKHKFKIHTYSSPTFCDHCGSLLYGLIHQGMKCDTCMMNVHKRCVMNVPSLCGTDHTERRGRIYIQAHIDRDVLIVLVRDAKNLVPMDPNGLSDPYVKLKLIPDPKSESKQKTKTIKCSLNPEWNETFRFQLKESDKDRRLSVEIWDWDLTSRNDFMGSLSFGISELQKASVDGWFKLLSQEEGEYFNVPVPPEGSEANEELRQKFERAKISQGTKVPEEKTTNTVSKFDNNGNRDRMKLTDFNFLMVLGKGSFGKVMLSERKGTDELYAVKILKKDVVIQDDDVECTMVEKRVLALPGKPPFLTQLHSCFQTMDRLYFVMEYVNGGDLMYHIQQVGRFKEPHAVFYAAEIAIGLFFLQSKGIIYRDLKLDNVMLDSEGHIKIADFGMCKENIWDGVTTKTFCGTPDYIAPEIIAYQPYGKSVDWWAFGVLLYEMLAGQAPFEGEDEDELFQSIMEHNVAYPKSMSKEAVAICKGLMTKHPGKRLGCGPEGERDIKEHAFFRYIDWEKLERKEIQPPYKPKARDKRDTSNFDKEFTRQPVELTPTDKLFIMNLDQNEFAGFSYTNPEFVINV

[7] = molecular target: Protein kinase C beta type (Homo sapiens) (UniProt P05771); settings: at 1 µM
[8] = molecular target: T2, Serine/threonine-protein kinase D1 (Homo sapiens) (UniProt Q15139); settings: at 0.1 µM
T2 sequence (whole entry): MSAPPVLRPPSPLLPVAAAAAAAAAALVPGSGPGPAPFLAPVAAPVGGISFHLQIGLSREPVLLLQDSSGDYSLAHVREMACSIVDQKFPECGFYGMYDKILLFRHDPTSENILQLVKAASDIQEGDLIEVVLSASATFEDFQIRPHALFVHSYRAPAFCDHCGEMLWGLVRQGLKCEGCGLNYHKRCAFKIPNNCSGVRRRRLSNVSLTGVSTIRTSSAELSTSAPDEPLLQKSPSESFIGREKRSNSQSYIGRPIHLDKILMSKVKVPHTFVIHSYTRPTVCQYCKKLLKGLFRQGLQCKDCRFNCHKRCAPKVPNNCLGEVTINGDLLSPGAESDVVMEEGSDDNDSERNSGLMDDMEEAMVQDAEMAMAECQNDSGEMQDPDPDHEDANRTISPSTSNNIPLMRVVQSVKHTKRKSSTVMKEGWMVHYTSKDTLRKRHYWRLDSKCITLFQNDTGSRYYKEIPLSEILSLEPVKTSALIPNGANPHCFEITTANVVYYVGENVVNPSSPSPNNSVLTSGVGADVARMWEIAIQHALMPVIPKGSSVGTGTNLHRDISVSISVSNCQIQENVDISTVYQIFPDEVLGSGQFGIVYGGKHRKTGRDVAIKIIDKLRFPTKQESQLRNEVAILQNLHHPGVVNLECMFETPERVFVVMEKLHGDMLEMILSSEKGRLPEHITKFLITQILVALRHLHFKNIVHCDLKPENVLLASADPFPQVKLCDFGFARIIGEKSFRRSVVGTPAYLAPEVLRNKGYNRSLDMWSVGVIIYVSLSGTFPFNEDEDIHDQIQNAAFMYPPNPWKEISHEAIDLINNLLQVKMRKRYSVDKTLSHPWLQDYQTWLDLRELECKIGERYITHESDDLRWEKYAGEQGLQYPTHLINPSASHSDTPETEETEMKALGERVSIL

[9] = molecular target: T2, Serine/threonine-protein kinase D1 (Homo sapiens); settings: at 1 µM
[10] = molecular target: T3, Serine/threonine-protein kinase D2 (Homo sapiens) (UniProt Q9BZL6); settings: at 0.1 µM
T3 sequence (whole entry): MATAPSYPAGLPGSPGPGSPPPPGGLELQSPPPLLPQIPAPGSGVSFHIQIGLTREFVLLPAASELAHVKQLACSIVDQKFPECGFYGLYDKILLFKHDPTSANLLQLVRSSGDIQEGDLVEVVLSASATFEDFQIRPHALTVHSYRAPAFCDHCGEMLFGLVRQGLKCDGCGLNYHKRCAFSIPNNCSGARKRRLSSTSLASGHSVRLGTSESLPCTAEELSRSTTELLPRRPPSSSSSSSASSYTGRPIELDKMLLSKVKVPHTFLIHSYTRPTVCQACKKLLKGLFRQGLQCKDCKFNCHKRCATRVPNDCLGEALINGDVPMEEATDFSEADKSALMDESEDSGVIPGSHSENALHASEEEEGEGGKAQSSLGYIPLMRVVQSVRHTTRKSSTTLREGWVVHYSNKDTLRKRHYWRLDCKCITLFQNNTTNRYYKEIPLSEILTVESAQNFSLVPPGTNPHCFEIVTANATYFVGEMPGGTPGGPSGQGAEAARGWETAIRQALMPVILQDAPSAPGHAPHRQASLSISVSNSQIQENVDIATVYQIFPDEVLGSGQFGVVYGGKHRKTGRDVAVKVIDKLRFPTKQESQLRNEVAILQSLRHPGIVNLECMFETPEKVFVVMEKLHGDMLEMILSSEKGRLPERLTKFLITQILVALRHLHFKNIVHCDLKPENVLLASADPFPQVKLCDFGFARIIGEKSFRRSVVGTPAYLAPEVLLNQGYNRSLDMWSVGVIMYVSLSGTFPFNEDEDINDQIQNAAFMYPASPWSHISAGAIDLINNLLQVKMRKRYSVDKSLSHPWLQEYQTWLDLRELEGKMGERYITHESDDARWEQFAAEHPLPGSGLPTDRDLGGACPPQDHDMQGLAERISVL

[11] = molecular target: T3, Serine/threonine-protein kinase D2 (Homo sapiens); settings: at 1 µM
[12] = molecular target: T4, Serine/threonine-protein kinase D3 (Homo sapiens) (UniProt O94806); settings: at 0.1 µM
T4 sequence (whole entry): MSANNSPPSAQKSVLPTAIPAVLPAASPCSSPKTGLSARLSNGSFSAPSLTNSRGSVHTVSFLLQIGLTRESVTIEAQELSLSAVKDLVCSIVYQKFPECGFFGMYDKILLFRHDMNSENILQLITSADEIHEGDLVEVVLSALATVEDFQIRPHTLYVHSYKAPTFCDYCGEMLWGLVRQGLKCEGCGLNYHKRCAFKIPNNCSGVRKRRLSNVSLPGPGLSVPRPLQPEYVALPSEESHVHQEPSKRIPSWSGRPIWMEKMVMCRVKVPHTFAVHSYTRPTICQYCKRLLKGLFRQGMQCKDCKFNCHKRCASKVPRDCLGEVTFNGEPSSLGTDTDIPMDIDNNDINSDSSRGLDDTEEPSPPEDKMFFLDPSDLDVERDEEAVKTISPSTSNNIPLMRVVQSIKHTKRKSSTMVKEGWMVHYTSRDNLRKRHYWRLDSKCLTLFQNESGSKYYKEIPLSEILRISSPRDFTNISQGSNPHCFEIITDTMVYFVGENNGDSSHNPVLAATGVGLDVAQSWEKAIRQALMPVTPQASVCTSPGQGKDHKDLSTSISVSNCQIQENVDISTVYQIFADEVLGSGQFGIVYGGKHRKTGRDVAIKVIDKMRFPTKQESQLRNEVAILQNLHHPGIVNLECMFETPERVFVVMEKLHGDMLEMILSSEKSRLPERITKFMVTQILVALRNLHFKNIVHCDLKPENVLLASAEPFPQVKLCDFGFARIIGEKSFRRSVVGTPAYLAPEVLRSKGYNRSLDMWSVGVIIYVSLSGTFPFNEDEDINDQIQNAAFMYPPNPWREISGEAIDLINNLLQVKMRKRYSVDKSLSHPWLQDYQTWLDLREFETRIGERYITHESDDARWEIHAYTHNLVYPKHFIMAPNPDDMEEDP

[13] = molecular target: T4, Serine/threonine-protein kinase D3 (Homo sapiens); settings: at 1 µM
[14] = molecular target: T5, cGMP-dependent protein kinase 1 (Homo sapiens) (UniProt Q13976); settings: at 0.1 µM
T5 sequence (whole entry): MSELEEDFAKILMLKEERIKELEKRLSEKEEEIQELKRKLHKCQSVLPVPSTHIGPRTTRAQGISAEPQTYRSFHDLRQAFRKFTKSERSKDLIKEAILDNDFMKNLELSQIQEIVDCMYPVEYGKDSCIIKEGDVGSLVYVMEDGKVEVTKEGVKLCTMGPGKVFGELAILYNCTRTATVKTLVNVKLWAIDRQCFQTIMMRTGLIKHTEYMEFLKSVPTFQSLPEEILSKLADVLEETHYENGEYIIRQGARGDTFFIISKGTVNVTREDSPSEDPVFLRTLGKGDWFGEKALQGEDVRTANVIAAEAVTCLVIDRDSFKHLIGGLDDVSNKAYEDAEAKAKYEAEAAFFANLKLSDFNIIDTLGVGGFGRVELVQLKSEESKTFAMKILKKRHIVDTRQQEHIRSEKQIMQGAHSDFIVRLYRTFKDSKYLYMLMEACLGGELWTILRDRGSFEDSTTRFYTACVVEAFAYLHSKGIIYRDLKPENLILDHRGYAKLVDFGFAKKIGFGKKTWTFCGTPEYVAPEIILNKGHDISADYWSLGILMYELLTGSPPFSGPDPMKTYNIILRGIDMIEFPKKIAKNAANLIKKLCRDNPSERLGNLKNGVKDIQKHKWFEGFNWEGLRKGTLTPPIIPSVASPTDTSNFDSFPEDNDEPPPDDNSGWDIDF

[15] = molecular target: T5, cGMP-dependent protein kinase 1 (Homo sapiens); settings: at 1 µM
[16] = molecular target: T6, cGMP-dependent protein kinase 2 (Homo sapiens) (UniProt Q13237); settings: at 0.1 µM
T6 sequence (whole entry): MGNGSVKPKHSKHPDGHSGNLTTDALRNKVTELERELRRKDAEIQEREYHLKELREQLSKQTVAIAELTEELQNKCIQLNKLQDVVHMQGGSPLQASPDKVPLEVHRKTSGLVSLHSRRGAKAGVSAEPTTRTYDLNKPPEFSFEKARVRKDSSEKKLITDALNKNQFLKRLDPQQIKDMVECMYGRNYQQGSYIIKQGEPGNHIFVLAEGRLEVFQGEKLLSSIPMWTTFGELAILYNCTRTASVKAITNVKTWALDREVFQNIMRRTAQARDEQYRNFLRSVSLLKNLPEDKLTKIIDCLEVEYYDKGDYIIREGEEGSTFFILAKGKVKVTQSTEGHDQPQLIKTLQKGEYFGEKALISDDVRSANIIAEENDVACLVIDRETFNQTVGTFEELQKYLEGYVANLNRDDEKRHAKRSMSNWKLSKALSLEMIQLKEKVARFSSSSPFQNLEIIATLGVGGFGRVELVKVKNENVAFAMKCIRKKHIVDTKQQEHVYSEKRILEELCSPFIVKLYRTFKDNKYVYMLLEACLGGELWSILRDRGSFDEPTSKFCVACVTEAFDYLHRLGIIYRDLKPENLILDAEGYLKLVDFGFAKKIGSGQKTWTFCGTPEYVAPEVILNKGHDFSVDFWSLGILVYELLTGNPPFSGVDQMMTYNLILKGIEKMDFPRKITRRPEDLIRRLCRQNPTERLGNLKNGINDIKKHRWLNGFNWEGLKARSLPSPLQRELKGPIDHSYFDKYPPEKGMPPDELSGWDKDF

[17] = molecular target: T6, cGMP-dependent protein kinase 2 (Homo sapiens); settings: at 1 µM
[18] = molecular target: T7, cAMP-dependent protein kinase catalytic subunit PRKX (Homo sapiens) (UniProt P51817); settings: at 0.1 µM
T7 sequence (whole entry): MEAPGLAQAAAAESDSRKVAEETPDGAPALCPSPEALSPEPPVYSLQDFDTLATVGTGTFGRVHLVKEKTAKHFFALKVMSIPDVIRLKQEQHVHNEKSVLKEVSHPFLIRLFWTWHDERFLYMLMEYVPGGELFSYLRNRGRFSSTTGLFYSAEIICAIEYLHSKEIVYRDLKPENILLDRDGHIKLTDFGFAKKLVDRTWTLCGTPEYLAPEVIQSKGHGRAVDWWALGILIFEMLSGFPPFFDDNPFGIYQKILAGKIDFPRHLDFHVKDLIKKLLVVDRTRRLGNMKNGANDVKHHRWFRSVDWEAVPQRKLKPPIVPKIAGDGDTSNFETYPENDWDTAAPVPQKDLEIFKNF

[19] = molecular target: T7, cAMP-dependent protein kinase catalytic subunit PRKX (Homo sapiens); settings: at 1 µM
[20] = molecular target: Rho-associated protein kinase 1 (Homo sapiens) (UniProt Q13464); settings: at 0.1 µM;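 further: values are mean percent inhibition of ROCK1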
Sequence of Rho-associated protein kinase 1 (Homo sapiens) (Q13464 2-1354 limits assumed): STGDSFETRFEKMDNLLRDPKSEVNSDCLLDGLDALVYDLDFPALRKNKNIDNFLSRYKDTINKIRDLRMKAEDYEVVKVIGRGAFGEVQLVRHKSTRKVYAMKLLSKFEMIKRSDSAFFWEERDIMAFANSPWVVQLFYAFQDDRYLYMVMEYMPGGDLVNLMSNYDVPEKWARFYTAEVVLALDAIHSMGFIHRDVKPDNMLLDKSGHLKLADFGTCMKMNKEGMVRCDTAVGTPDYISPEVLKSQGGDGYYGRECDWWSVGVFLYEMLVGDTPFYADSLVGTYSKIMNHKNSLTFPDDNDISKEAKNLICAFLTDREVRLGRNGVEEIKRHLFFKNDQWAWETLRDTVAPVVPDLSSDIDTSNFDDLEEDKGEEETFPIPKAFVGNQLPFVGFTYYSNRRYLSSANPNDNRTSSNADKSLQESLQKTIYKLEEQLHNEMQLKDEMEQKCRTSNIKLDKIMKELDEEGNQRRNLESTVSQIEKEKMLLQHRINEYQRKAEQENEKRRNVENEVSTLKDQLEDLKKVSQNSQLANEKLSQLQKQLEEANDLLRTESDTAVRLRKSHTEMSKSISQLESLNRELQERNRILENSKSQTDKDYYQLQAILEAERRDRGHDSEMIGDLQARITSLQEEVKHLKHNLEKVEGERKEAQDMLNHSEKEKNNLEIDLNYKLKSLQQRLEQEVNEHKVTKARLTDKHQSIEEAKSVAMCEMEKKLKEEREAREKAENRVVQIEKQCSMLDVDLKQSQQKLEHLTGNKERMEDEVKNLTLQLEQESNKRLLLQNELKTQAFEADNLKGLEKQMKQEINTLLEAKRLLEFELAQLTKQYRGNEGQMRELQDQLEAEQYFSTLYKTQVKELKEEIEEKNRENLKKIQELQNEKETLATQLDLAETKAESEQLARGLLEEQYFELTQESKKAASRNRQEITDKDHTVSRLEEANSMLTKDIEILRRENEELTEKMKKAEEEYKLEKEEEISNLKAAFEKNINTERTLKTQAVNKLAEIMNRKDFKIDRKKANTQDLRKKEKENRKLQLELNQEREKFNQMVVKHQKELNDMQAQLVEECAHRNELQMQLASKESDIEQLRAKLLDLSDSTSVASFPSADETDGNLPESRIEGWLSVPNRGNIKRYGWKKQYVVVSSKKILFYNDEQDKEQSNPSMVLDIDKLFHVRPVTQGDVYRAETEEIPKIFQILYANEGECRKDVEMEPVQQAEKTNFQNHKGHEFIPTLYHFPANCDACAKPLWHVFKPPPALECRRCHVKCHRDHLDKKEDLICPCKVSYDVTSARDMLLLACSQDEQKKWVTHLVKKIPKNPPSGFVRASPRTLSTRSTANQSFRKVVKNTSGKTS

SMILES	inhibition [1] [%]	inhibition [2] [%]	inhibition [3] [%]	inhibition [4] [%]	inhibition [5] [%]	inhibition [6] [%]	inhibition [7] [%]	inhibition [8] [%]	inhibition [9] [%]	inhibition [10] [%]	inhibition [11] [%]	inhibition [12] [%]	inhibition [13] [%]	inhibition [14] [%]	inhibition [15] [%]	inhibition [16] [%]	inhibition [17] [%]	inhibition [18] [%]	inhibition [19] [%]	inhibition [20] [%]
FC(F)(F)c1ccc(-c2nn3ncccc3c2-c2ccnc(Nc3ccc4c(c3)OCCO4)n2)cc1	5.47	6.58	3.53	2.52	5.32	5.29	6.33	2.27	-1.71	0.7	3.07	-0.32	-0.07	3.5	5.3	3.41	4.83	5.94	8.53	1.44
NS(=O)(=O)c1cccc(Nc2cc(-c3ccc(F)cc3)n[nH]2)c1	2.43	1.19	0.46	3.52	8.77	1.7	3.53	-0.81	4.04	2.47	3.29	2.9	3.78	2.36	5.63	4.45	6.86	6.02	9.4	1.22
COC(=O)Nc1nc2cc(Oc3ccc(NC(=O)Nc4cccc(Br)c4)cc3)ccc2[nH]1	0.29	1.23	0.06	1.7	1.69	0.71	2.06	2.15	4.31	4.58	4.58	2.07	3.88	1.83	2.02	0.8	2.14	1.95	1.14	2.54
